A short description of experiment [1]: qHTS assay to identify small molecule agonists of the peroxisome proliferator-activated receptor delta (PPARd) signaling pathway - cell viability counter screen (AID 743211). Further: nearly all actives have a fitted effect of over 55% in size. The procedure, abridged: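 Viability of GeneBLAzer PPARd UAS-bla HEK293H cells was assessed after 17 h compound incubation at 37C, using CellTiter-Glo reagent added after the reporter read and luminescence recorded 30 min later.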
On the technique in general: qHTS replaces the single test concentration by a dilution series.

Experiment [2] addresses Peroxisome proliferator-activated receptor delta (Homo sapiens) (UniProt Q03181). Nature of the experiment: qHTS assay to identify small molecule agonists of the peroxisome proliferator-activated receptor delta (PPARd) signaling pathway (AID 743212; calls by dose curve). The procedure, abridged:
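Cells expressing a UAS-driven beta-lactamase reporter (PPARd-bla HEK293H) were given test compounds after a 5 h settle and kept at 37 C. Reporter activity was then measured as FRET fluorescence using LiveBLAzer B/G substrate.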

Experiment [3] can be described thus: qHTS assay to identify small molecule antagonists of the peroxisome proliferator-activated receptor delta (PPARd) signaling pathway - cell viability counter screen (AID 743213). Further: nearly all actives have a fitted effect of over 50% in size. The procedure, abridged:
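CellTiter-Glo was added to PPARd-bla HEK293H wells following 17 h compound treatment in the presence of 300 nM L165041. Luminescence was recorded after 30 min at room temperature.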

For experiment [4], the target named is Peroxisome proliferator-activated receptor delta (Homo sapiens) (UniProt Q03181). Nature of the experiment: qHTS assay to identify small molecule antagonists of the peroxisome proliferator-activated receptor delta (PPARd) signaling pathway (AID 743215; active means well fitted inhibition curve with a large enough effect in the signal ratio in the repeat runs, not every such curve was filed as active; the % refers to the signal ratio;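 further: cells stimulated with agonist L165041 at 300 nM final during compound exposure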; further: potency means the concentration at half of the fitted maximal effect). The procedure, abridged: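 Plated HEK293H PPARd-bla cells rested 5 h at 37 C and 5% CO2. Compound, then agonist L165041 at 300 nM final, was added; 17 h at 37 C followed. Substrate loading, 2 h room temperature, fluorescence measured.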

Experiment [5] can be described thus: qHTS assay to identify small molecule agonists of the farnesoid-X-receptor (FXR) signaling pathway - cell viability counter screen (AID 743218). Further: nearly all actives have a fitted effect of over 45% in size. The procedure, abridged:
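Viability of FXR-bla HEK 293T cells is measured by ATP-based CellTiter-Glo luminescence following 16 h compound treatment at 37 C and a prior 2 h room-temperature beta-lactamase substrate step.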

Experiment [6] addresses Bile acid receptor (Homo sapiens) (UniProt Q96RI1). Briefly: qHTS assay to identify small molecule agonists of the farnesoid-X-receptor (FXR) signaling pathway (AID 743220; active means well fitted activation curve with a large enough effect in the signal ratio in the repeat runs, not every such curve was filed as active; the % refers to the signal ratio). In outline: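 FXR-UAS-bla HEK 293T cells carrying a UAS-driven beta-lactamase reporter were plated for 5 h at 37C/5% CO2, then exposed to DMSO-dissolved Tox21 10K compounds for 16 h at 37C. A LiveBLAzer B/G FRET substrate was loaded for 2 h at room temperature before fluorescence reading.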

A short description of experiment [7]: qHTS assay to identify small molecule antagonists of the farnesoid-X-receptor (FXR) signaling pathway - cell viability counter screen (AID 743221; active means well fitted cell-killing curve with a large enough effect in the repeat runs, not every such curve was filed as active; further: nearly all actives have a fitted effect of over 50% in size). In outline:
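Quantitative HTS of the Tox21 10K library run in parallel with the beta-lactamase reporter read. HEK 293T cells carrying a UAS-driven bla reporter got compound and 50 uM CDCA (final) for 16 h; ATP-based luminescence followed.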

Experiment [8] deals with Vitamin D3 receptor (Homo sapiens) (UniProt P11473). Nature of the experiment: qHTS assay to identify small molecule agonists of the vitamin D receptor (VDR) signaling pathway (AID 743222; calls by dose curve). The procedure, abridged: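 Fluorescence from cleaved LiveBLAzer B/G FRET substrate served as readout. VDR-bla cells had been treated 16 h at 37C with test compounds in DMSO, following a 4 h settling period, and substrate was loaded for 2 h at RT.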

Experiment [9] has the same target. Nature of the experiment: qHTS assay to identify small molecule antagonists of the vitamin D receptor (VDR) signaling pathway (AID 743223; active means well fitted inhibition curve with a large enough effect in the signal ratio in the repeat runs, not every such curve was filed as active; the % refers to the signal ratio). In outline: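 Fluorescence from LiveBLAzer B/G FRET substrate, read after 2 h at room temperature, reflects beta-lactamase reporter activity in VDR-bla cells treated 16 h at 37C with compounds and agonist 1alpha,25-dihydroxyvitamin D3 (3 nM final).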

The target of experiment [10] is Bile acid receptor (Homo sapiens) (UniProt Q96RI1). Briefly: qHTS assay to identify small molecule antagonists of the farnesoid-X-receptor (FXR) signaling pathway (AID 743217; active means well fitted inhibition curve with a large enough effect in the signal ratio in the repeat runs, not every such curve was filed as active; the % refers to the signal ratio). The procedure, abridged: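 Screen of the Tox21 10K library in quantitative HTS format using FXR-UAS-bla HEK 293T reporter cells. Agonist chenodeoxycholic acid, 50 uM final, added with compounds; 16 h incubation at 37 °C; beta-lactamase FRET fluorescence measured.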

Inconclusive results are not listed. A structure can be active in one record and inactive in another. Active and inactive are the calls of the source. Unless noted, the call rests on the fitted dose curve; in most records, active means well fitted curve in the direction sought with a large enough effect in the repeat runs; inconclusive means weak or mixed curves; inactive means no such curve, though single readings can be large; an effect the other way counts as inactive or inconclusive.

Sequence of Bile acid receptor (Homo sapiens) (Q96RI1 whole entry, looked up): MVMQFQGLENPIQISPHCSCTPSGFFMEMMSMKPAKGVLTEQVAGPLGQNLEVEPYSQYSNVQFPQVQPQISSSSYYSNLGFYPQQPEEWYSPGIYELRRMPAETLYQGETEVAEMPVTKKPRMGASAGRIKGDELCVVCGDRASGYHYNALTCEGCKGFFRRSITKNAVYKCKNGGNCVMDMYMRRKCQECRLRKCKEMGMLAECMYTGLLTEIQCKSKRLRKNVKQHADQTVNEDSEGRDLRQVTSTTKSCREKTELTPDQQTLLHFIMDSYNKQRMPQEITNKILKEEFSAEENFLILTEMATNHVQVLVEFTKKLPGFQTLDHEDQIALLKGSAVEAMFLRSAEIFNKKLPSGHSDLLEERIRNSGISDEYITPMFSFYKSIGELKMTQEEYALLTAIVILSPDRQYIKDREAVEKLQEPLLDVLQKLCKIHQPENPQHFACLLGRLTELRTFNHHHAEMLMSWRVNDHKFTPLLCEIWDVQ
Sequence of Peroxisome proliferator-activated receptor delta (Homo sapiens) (Q03181 whole entry, looked up): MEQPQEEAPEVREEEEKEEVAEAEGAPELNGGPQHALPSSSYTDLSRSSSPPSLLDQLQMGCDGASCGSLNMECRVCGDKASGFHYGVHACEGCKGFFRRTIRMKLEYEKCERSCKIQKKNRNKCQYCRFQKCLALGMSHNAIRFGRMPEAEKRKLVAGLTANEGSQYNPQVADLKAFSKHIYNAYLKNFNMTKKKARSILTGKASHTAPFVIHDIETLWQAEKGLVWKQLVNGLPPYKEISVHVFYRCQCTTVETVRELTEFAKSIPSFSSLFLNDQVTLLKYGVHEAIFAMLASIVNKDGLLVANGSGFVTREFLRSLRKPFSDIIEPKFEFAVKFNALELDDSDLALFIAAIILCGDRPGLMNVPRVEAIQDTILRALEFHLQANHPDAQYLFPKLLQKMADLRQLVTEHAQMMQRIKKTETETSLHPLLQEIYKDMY
Sequence of Vitamin D3 receptor (Homo sapiens) (P11473 whole entry, looked up): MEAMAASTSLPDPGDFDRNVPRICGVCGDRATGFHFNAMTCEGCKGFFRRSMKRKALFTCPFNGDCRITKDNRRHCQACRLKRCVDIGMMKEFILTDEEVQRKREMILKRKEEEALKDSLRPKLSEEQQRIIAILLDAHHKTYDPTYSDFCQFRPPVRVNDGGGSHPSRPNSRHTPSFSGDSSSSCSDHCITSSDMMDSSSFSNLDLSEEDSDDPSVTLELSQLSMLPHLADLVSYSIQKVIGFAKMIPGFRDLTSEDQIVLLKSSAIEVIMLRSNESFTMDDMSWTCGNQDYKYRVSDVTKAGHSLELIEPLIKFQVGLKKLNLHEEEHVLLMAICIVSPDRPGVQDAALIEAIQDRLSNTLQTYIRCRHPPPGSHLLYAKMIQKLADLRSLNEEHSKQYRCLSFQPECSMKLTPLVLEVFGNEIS

Consider `CN(C)[C@@H]1C(=O)C(C(N)=O)=C(O)[C@@]2(O)C(=O)C3=C(O)c4c(O)cccc4[C@@](C)(O)[C@H]3C[C@@H]12`, for which the result in experiment [1], in [2], in [3], in [5], in [6] and in [7] was inactive. Further, the Potency result in experiment [4] was “inactive”.

Take `c1ccc2c(c1)oc1ccccc12`: the outcome in experiment [1], in experiment [2], in [3], in experiment [5], in experiment [7] and in experiment [8] was inactive. Further, the result in experiment [9] was inactive. The Potency result in [4] was “inactive”.

For `CN=C=S`, the result in experiment [1], in experiment [2], in experiment [3], in experiment [5], in [6] and in experiment [7] was inactive. The compound was called inactive in experiment [8] and in experiment [9]. The Potency entry in experiment [4] was “inactive”.

Consider `c1cc2c3c(cccc3c1)CC2`, for which the call in [1], in experiment [2], in [3], in experiment [5] and in [7] was inactive. Moreover, the Potency result in [4] was “inactive”.

Turning to `CC(C)(C)OOC(C)(C)C`, the call in experiment [1], in experiment [2], in experiment [3], in experiment [5], in experiment [6] and in experiment [7] was inactive. Also, the Potency entry in experiment [4] is “inactive”.

As to `CCCN(CCC)N=O`, the result in experiment [1], in [2], in [3], in experiment [5], in experiment [7] and in experiment [8] was inactive. Moreover, the compound was called inactive in experiment [9]. Also, in [4], the Potency entry was “inactive”.

On to `Cn1cc(-c2ccccc2)c(=O)c(-c2cccc(C(F)(F)F)c2)c1`, for which the compound was classed as inactive in [1], in [2], in [3], in experiment [5] and in experiment [7]. The Potency entry in experiment [4] was “inactive”.

On to `C=CCO`, for which the outcome in experiment [1], in [2], in [3], in [5] and in [7] was inactive. Further, the Potency entry in experiment [4] was “inactive”.

For the compound `CC(C)=C[C@@H]1[C@@H](C(=O)OCc2coc(Cc3ccccc3)c2)C1(C)C`, the outcome in [1], in experiment [2], in experiment [3], in experiment [5], in [6] and in experiment [7] was inactive. Moreover, the result in experiment [8] and in experiment [9] was inactive. Further, in experiment [4], the Potency result is “inactive”.

`Cc1ccc([N+](=O)[O-])cc1C`: the outcome in experiment [1], in experiment [2], in experiment [5], in [6], in experiment [7] and in experiment [8] was inactive. For the same compound, the result in experiment [9] was inactive. Besides, in [4], the Potency entry is “inactive”.

As for `CCNc1nc(NC(C)C)nc(SC)n1`, the compound was classed as inactive in [1], in experiment [2], in experiment [3], in [5], in experiment [7] and in experiment [8]. Also, the compound was classed as inactive in [9]. In experiment [4], the Potency result is “inactive”.

Consider `Nc1ccc(Cc2ccc(N)cc2)cc1`, for which the result in experiment [1], in [2], in experiment [5], in experiment [6], in experiment [7] and in experiment [8] was inactive. Also, the call in experiment [9] was inactive. In experiment [4], the Potency result is “inactive”.

For the compound `COC(=O)NS(=O)(=O)c1ccc(N)cc1`, the compound was classed as inactive in experiment [1], in [2], in experiment [3], in experiment [5], in [7] and in experiment [8]. Moreover, the compound was classed as inactive in experiment [9]. In [4], the Potency result is “inactive”.

With `CCC12COCN1COC2`, the outcome in experiment [1], in [2], in experiment [3], in experiment [5], in experiment [7] and in [8] was inactive. Besides, in experiment [9], the call was inactive. The Potency result in [4] is “inactive”.

Take `CC(C)N1C(=O)c2ccccc2NS1(=O)=O`: the compound was called inactive in experiment [1], in [2], in experiment [5], in experiment [7] and in experiment [8]. In experiment [4], the Potency entry is “inactive”.

`CC1C=[C-]C=C1.[C-]#[O+].[C-]#[O+].[C-]#[O+].[Mn]`: the outcome in experiment [1], in experiment [2], in [10], in [6], in [7] and in experiment [8] was inactive. Besides, the compound was called inactive in experiment [9]. For the same compound, the Potency result in experiment [4] is “inactive”.

For `CCOC(=O)c1ccccc1C(=O)OCC`, the compound was classed as inactive in experiment [1], in experiment [2], in [5], in experiment [7], in experiment [8] and in experiment [9]. In addition, the Potency result in experiment [4] was “inactive”.

Regarding `[N-]=[N+]=[N-]`, the compound was classed as inactive in [1], in [2], in experiment [3], in [5], in [7] and in experiment [8]. Moreover, in experiment [9], the result was inactive. Besides, the Potency entry in [4] is “inactive”.

For `O=c1[nH]c2ccccc2c(=O)o1`, the result in [1], in experiment [2], in experiment [5], in experiment [6], in experiment [7] and in experiment [8] was inactive. Moreover, the call in [9] was inactive. For the same compound, in [4], the Potency result was “inactive”.

`BrCCBr`: the call in [1], in experiment [2], in experiment [3], in experiment [5], in [7] and in [8] was inactive. For the same compound, in experiment [9], the result was inactive. Besides, the Potency result in experiment [4] is “inactive”.

Turning to `c1ccc(-c2ccccc2)cc1`, the compound was classed as inactive in experiment [1], in experiment [2], in experiment [5], in [6] and in experiment [7]. In addition, the Potency result in experiment [4] is “inactive”.

Turning to `CCN(CC)CCO`, the result in experiment [1], in experiment [2], in [5] and in [7] was inactive. Moreover, in [4], the Potency result is “inactive”.

For the compound `CC(C)(C)C(O)(CCc1ccc(Cl)cc1)Cn1cncn1` (configuration not stated), the compound was classed as inactive in experiment [1], in experiment [2], in [3], in experiment [5], in experiment [7] and in experiment [8]. Moreover, the compound was called inactive in experiment [9]. In addition, the Potency result in [4] is “inactive”.

As to `CCC(C)(CC)c1cc(NC(=O)c2c(OC)cccc2OC)on1`, the result in experiment [1], in experiment [2], in experiment [5], in [7], in experiment [8] and in experiment [9] was inactive. In addition, in experiment [4], the Potency was 55.1 µM (active) and inactive.

On to `COc1ccc2c3c1O[C@H]1[C@@H](O)C=C[C@H]4[C@@H](C2)N(C)CC[C@@]341`, for which the compound was classed as inactive in [1], in [2], in experiment [5], in [6], in [7] and in [8]. The result in experiment [9] was inactive. Besides, the Potency in experiment [4] is 42.6 µM (active).

Take `CN(N=O)c1ccccc1`: the compound was called inactive in experiment [1], in experiment [2], in experiment [5], in experiment [6], in experiment [7] and in experiment [8]. In addition, the result in experiment [9] was inactive. Moreover, the Potency entry in experiment [4] was “inactive”.

For `CCCCN(CC)C(=O)SCCC`, the compound was classed as inactive in experiment [1], in experiment [2], in experiment [10], in experiment [5], in experiment [6] and in experiment [7]. Also, the result in [8] and in experiment [9] was inactive. Further, in experiment [4], the Potency entry is “inactive”.

For `C#CCN(C)[C@H](C)Cc1ccccc1`, the compound was called inactive in [1], in [2], in [3], in experiment [5], in experiment [7] and in experiment [8]. Further, the outcome in experiment [9] was inactive. In addition, the Potency result in experiment [4] is “inactive”.

In the case of `Clc1ccccc1Cl`, the compound was classed as inactive in experiment [1], in [2], in experiment [10], in experiment [5], in experiment [6] and in [7]. The call in experiment [8] and in experiment [9] was inactive. In addition, in experiment [4], the Potency result was “inactive”.

`CNC(=O)Oc1ccccc1OC(C)C`: the compound was classed as inactive in experiment [1], in experiment [2], in experiment [3], in experiment [5], in [7] and in experiment [8]. In addition, the result in [9] was inactive. Moreover, the Potency result in experiment [4] was “inactive”.

These data come from PubChem BioAssay (Tox21).
